These sequences were tested against CLEC9A (assay: pooled miR-30 sensor sort-seq; sequence = guide strand). Conditions: shRNA.
Note: reference of the scale not given here.

Sequence | sensor-assay potency score (higher = more potent)
TTCTCTTGACTGGTGTGCCAAA | -1.18
ATAGTAACAACTTTCTCTGTTC | -0.226
TTTTCTTGCTGCTGCATCGCAA | -0.454
TTGGATGAGTTTTTCTTGCTGC | 0.744
TTAAACAATTCTCTTGACTGGT | -0.125
TAGCTGACTGGGATCTCTCTGC | -0.395
TTGGAAGACAGACATTTCTGGT | -0.439

Each sequence was assayed against CLN3 in the same assay as above. Conditions: shRNA.

Sequence | sensor-assay potency score (higher = more potent)
TCAAATCGTGATGAGCTGTTGT | 0.182
AACACTGTCCACCTTTCCCGAA | -1.44
TTGTGGCTAAGGATGTCGTGGG | -0.303
AAGTAAACTACGACCAAGGGAA | -0.0602
AATCCCACTGACGAGAACCCGG | -0.766
CAGAGTTGCAGTCAAATCGTGA | -1.16
AAGACCACACCACACAGGCTGG | -1.35
TCTGCCAGCAGGAACACCAGGT | 0.0628
ATCGTGATGAGCTGTTGTGGGG | -0.665
AAATCGTGATGAGCTGTTGTGG | -0.817
TTGAACACTGTCCACCTTTCCC | -0.845
TAGAGACAGAGTTGCAGTCAAA | -1.26
TGGTACAGCATCTGGTACCAGC | -1.94
TCGTGATGAGCTGTTGTGGGGG | -0.528
TTGTGGAAGGTGTTCACGTAGG | -0.371
AATCGTGATGAGCTGTTGTGGG | -0.0059
AACAATTTGATGACGAGTGTGG | 0.272
TTGCAGTCAAATCGTGATGAGC | -1.19
GTGAGCAACAAGAAATAGCTGG | -0.754
TTTCCCGATGTCCTCTTGTGGC | -1.44
TGACTCAGGGAAGTGTTCCAGA | -0.693
TACAGCATCTGGTACCAGCGGT | -0.527
TGGTCCAACAGAGGGAGCCGGG | -1.78
TGAGCAACAAGAAATAGCTGGC | 0.625

These sequences were tested against CLN5 in the same assay as above. Conditions: shRNA.

Sequence | sensor-assay potency score (higher = more potent)
TTGCCAGTTAATGTACTTCTGA | -0.714
TGTTCTTGAACTCTGCTCCAAA | -0.828
TATAGTTGCTACTTGAACTAAT | -0.263
TACATAACTGATATGAACCATA | -0.617
TTCTTGTATAGTTGGTTTCTAT | -0.695
TGTTTGTGCACAATCACTGCAT | 0.594
TAGTTGGTTTCTATGTTCTTGA | -0.69
TTTCTATGTTCTTGAACTCTGC | -0.7
TTAACTTTATGCACCAAGGAAG | -0.963
